# Results from paper PMC5540273 (PLoS ONE, 2017).
# Legend:
# Details in all cases: concentration: 1 μM, replicates: in singlicate; n = 1
# [1] = system: AAK1
# [2] = system: ABL1-nonphosphorylated
# [3] = system: ABL1-phosphorylated
# 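Also: KINOMEscan kinase panel screen.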
smiles,measurement,setting,value
CCn1c(-c2ccncc2)nc2cnccc21 [SB-735216],%Inh,[1],0%
same,%Inh,[2],26%
same,%Inh,[3],0%
Fc1cccc(COc2ccc(Nc3ncnc4sc(-c5ccc[nH]5)cc34)cc2Cl)c1 [GW707818],%Inh,[1],0%
same,%Inh,[2],0%
same,%Inh,[3],0%
C[C@H]1CC[C@@H](C(=O)Nc2ccccc2)CN1c1cc(-c2ccc3c(N)n[nH]c3c2)nc(N)n1 [GSK2283293],%Inh,[1],23%
same,%Inh,[2],0%
same,%Inh,[3],8%
c1ccc(-c2ccc3c(-c4ccnc(Nc5ccc6c(c5)OCCO6)n4)cnn3n2)cc1 [GW818941],%Inh,[1],0%
same,%Inh,[2],0%
same,%Inh,[3],0%
Cc1cc(N2CCC(NS(=O)(=O)c3ccc(F)cc3)CC2)nc(Nc2cccc(C#N)c2)n1.O=C(O)C(F)(F)F [GSK1653537],%Inh,[1],9%
same,%Inh,[2],0%
same,%Inh,[3],0%
Nc1nc(-c2ccc3c(N)n[nH]c3c2)cc(N2CCCCC2)n1 [GSK2228768],%Inh,[1],53%
same,%Inh,[2],0%
same,%Inh,[3],0%
Nc1nccc2scc(-c3ccc4c(c3)CCN4C(=O)Cc3cc(F)ccc3F)c12 [GSK2587663],%Inh,[1],0%
same,%Inh,[2],0%
same,%Inh,[3],0%
Cc1ccc(NC(=O)c2cccc(C#N)c2)cc1-c1ccc(C(=O)Nc2ccncc2)cc1 [GSK1398463],%Inh,[1],73%
same,%Inh,[2],50%
same,%Inh,[3],10%
Fc1cccc(COc2ccc(Nc3ncnc4cc[nH]c34)cc2Cl)c1,%Inh,[1],4%
same,%Inh,[2],19%
same,%Inh,[3],21%
Clc1cc(Nc2ncnc3cc[nH]c23)ccc1OCc1ccccn1,%Inh,[1],7%
same,%Inh,[2],48%
same,%Inh,[3],0%
Cn1ccc2ncnc(Oc3ccc(NC(=O)Nc4cccnc4)c(Cl)c3)c21,%Inh,[1],19%
same,%Inh,[2],23%
same,%Inh,[3],0%
Clc1cccc(-c2nc(Nc3ccncc3)c3ccccc3n2)c1 [GW873004],%Inh,[1],0%
same,%Inh,[2],51%
same,%Inh,[3],14%
OCCOCCn1ccc2ncnc(Nc3ccc(Oc4cccc(Cl)c4)c(Cl)c3)c21,%Inh,[1],0%
same,%Inh,[2],24%
same,%Inh,[3],0%
COC(=O)c1cccc(NC(=O)NCCNc2ccnc(Nc3ccc(F)cc3)n2)c1 [GSK1379883],%Inh,[1],3%
same,%Inh,[2],0%
same,%Inh,[3],0%
Fc1ccc(-c2ncn(CCCNCc3ccccc3)c2-c2ccncc2)cc1,%Inh,[1],16%
same,%Inh,[2],25%
same,%Inh,[3],15%
Cl.Cn1ccc(-c2cccc(Nc3ccnc4cc(-c5nccs5)ccc34)c2)n1 [GW525701],%Inh,[1],50%
same,%Inh,[2],0%
same,%Inh,[3],1%
O=C(CCO)NCCn1ccc2ncnc(Nc3ccc(Oc4cccc(C(F)(F)F)c4)c(Cl)c3)c21,%Inh,[1],0%
same,%Inh,[2],24%
same,%Inh,[3],12%
N#Cc1ccc(Oc2ccc(Nc3ncnc4cc[nH]c34)cc2Cl)cc1,%Inh,[1],14%
same,%Inh,[2],51%
same,%Inh,[3],6%
Cl.Cl.c1ccc(-c2cc3ccncc3cc2OC2CCNCC2)cc1 [GSK1122999],%Inh,[1],27%
same,%Inh,[2],0%
same,%Inh,[3],0%
COc1ccc(Nc2nccc(N3CCC(NC(=O)Nc4ccc5c(c4)OCO5)C3)n2)cc1 (stereo not drawn) [GSK1379745],%Inh,[1],3%
same,%Inh,[2],0%
same,%Inh,[3],0%
O=C(NCCCN1CCCC1=O)c1cnc(NCc2cc(Cl)ccc2Cl)nc1NC1CCNCC1,%Inh,[1],0%
same,%Inh,[2],0%
same,%Inh,[3],0%
Cl.Fc1ccccc1COc1ccc(Nc2ncnc3ccc(-c4nnc(C(F)(F)F)o4)cc23)cc1Cl [GW424170],%Inh,[1],0%
same,%Inh,[2],0%
same,%Inh,[3],0%
